This is one part of a sample in which hits are shown more often than they occur.
miR122 inh = activators of miR-122 sensor in Huh7 cells. Huh7 psiCHECK-miR122 Renilla luciferase sensor, 48 h. activation, % at 12.5 µM. 340,000 tested, 0.14% active. AID 623901;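 active = mean activation of 30% or more, with every replicate also reaching 30%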;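 note: 0% = median of neutral control wells and 100% = median of positive control wells; higher luciferase signal means stronger suppression of miR-122 activity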
Starred values were filed as active, the others as inactive.

SMILES | miR122 inh
CCCNC(=O)N(C)C[C@@H]1Oc2ncc(C#CC(C)C)cc2C(=O)N([C@H](C)CO)C[C@@H]1C | 6
CCC(=O)Nc1ccc2c(c1)OC[C@@H](C)N(C(=O)c1ccccc1F)C[C@H](C)[C@@H](OC)CN(C)C2=O | -3
COc1ccc(C#Cc2ccc3c(c2)O[C@@H](CN(C)C(=O)CN2CCOCC2)[C@@H](C)CN([C@H](C)CO)S3(=O)=O)cc1 | 36*
Cc1ccc(C2CC(C(F)(F)F)n3nc(C(=O)NCc4ccco4)cc3N2)cc1 (stereo not drawn) | 41*
CC(=O)N(C)C[C@H]1Oc2cc(C#C[C@@H](C)O)ccc2S(=O)(=O)N([C@H](C)CO)C[C@H]1C | 5
Cc1ccc(S(=O)(=O)N(C)C[C@@H]2Oc3cc(C#CC4CCCC4)ccc3S(=O)(=O)N([C@@H](C)CO)C[C@@H]2C)cc1 | -29
COCC(=O)Nc1ccc2c(c1)C(=O)N(C)[C@@H]1CC[C@H](CC(=O)NCc3ccccc3F)O[C@H]1CO2 | 50*
C[C@@H](O)C#Cc1ccc2c(c1)O[C@@H](CN(C)CC1CCOCC1)[C@@H](C)CN([C@@H](C)CO)S2(=O)=O | 5
CCC(=O)Nc1ccc2c(c1)C(=O)N(C)C[C@@H](OC)[C@@H](C)CN(C(C)=O)[C@@H](C)CO2 | -3
COc1cccc(C#Cc2ccc3c(c2)O[C@@H](CN(C)C(=O)CN2CCOCC2)[C@@H](C)CN([C@H](C)CO)S3(=O)=O)c1 | 5
C[C@@H]1CN([C@@H](C)CO)C(=O)c2cccc(NC(=O)c3cnccn3)c2O[C@@H]1CN(C)Cc1ccc(C(=O)Nc2ccccc2N)cc1 | -129
C[C@H]1CN([C@@H](C)CO)C(=O)c2cc(C#CCc3ccccc3)cnc2O[C@@H]1CN(C)Cc1cccc(C(=O)O)c1 | 0
C[C@@H]1CN([C@@H](C)CO)S(=O)(=O)c2ccc(C3=CCCCC3)cc2O[C@@H]1CN(C)C(=O)Cc1ccncc1 | 48*
CN1C(=O)c2cc(NC(=O)c3cccc(F)c3)ccc2OC[C@@H]2O[C@@H](CC(=O)NC3CCC3)CC[C@H]21 | 70*
C[C@@H]1CN([C@H](C)CO)S(=O)(=O)c2ccc(C#CC3CC3)cc2O[C@@H]1CN(C)Cc1ccccn1 | -22
C[C@@H]1CN([C@H](C)CO)C(=O)c2cc(C#CCC3CCCC3)cnc2O[C@@H]1CN(C)Cc1ccccn1 | -14
C/C=C/c1ccc2c(c1)O[C@@H](CN(C)C(=O)Cc1ccccn1)[C@@H](C)CN([C@@H](C)CO)S2(=O)=O | 0
C[C@@H]1CN([C@H](C)CO)S(=O)(=O)c2ccc(C#CCC3CCCC3)cc2O[C@@H]1CN(C)C(=O)c1ccccn1 | -14
COc1ccc(NC(=O)Nc2ccc3c(c2)OC[C@@H](C)NC[C@H](C)[C@@H](OC)CN(C)C3=O)cc1 | -1
CCCNC(=O)N1C[C@@H]2[C@H](c3ccccc31)[C@@H](CO)N2Cc1cc(F)ccc1F | 36*
C[C@@H]1CN([C@@H](C)CO)S(=O)(=O)c2ccc(C3=CCCC3)cc2O[C@@H]1CN(C)C(=O)c1ccc(F)cc1 | 37*
COc1ccc(C(=O)Nc2ccc3c(c2)OC[C@@H](C)N(C)C[C@H](C)[C@H](OC)CN(C)C3=O)cc1 | -5
COc1ccc(C#Cc2cnc3c(c2)C(=O)N([C@H](C)CO)C[C@@H](C)[C@H](CN(C)CC2CCOCC2)O3)cc1 | 1
CN(C)CCCNC(=O)C[C@@H]1CC[C@H]2[C@H](COc3ccc(NC(=O)c4cccc(F)c4)cc3C(=O)N2C)O1 | 42*
C[C@H](CO)N1C[C@H](C)[C@H](CN(C)C(=O)Nc2ccccc2)Oc2cc(-c3cccc(C(=O)N(C)C)c3)ccc2S1(=O)=O | 4
SMILES | miR122 inh
CCCC#Cc1ccc2c(c1)O[C@@H](CN(C)S(C)(=O)=O)[C@H](C)CN([C@@H](C)CO)S2(=O)=O | 1
C[C@@H]1CN([C@H](C)CO)C(=O)c2cc(C#Cc3ccccc3)cnc2O[C@@H]1CN(C)Cc1ccccn1 | 0
C[C@H](CO)N1C[C@H](C)[C@H](CN(C)C(=O)c2cccnc2)Oc2ncc(Br)cc2C1=O | 2
C[C@H](CO)N1C[C@H](C)[C@@H](CN(C)C(=O)NC2CCCCC2)Oc2ncc(-c3ccccc3F)cc2C1=O | -20
C[C@@H]1CN([C@@H](C)CO)C(=O)c2cccc(NC(=O)c3ccc(-c4nccs4)cc3)c2O[C@@H]1CN(C)Cc1ccc(C(=O)Nc2ccccc2N)cc1 | -213
Cc1ccccc1-c1cnc2c(c1)C(=O)N([C@H](C)CO)C[C@H](C)[C@H](CN(C)C(=O)c1ccccc1)O2 | 0
Cc1ccc(N(Cc2ccco2)C(=O)c2ccc(N3CCCCC3)c([N+](=O)[O-])c2)cc1 | -165
C/C=C/c1ccc2c(c1)O[C@H](CN(C)C(=O)c1cccnc1)[C@H](C)CN([C@H](C)CO)S2(=O)=O | -5
O=C(/C=C/Nc1cccc([N+](=O)[O-])c1)c1cccs1 | -93
C/C=C/c1ccc2c(c1)O[C@H](CN(C)C(=O)Cc1ccccn1)[C@H](C)CN([C@@H](C)CO)S2(=O)=O | -8

Assay outcomes from PubChem.
